Holding throughout (assay): PBM; 200 nM protein, PBS
Holding throughout (details): dsDNA, one strand shown

The target in assay [1] is HOXA4 (Homo sapiens, UniProt Q00056 201-287, W262R).
Assay [2] deals with PRRX1 (Homo sapiens, UniProt P54821 80-166, F113S).
Assay [3] has as its target HOXA2 (Homo sapiens, UniProt O43364 129-215, R185T).
The target in assay [4] is HOXA4 (Homo sapiens, UniProt Q00056 201-287, R217L).
In assay [5] the target is MSX2 (Homo sapiens, UniProt P35548 130-214, R199I).
Chain of MSX2 (Homo sapiens, UniProt P35548 130-214, R199I) (P35548 130-214 R199I): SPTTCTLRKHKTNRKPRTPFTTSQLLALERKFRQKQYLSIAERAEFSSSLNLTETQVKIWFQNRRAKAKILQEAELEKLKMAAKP
For assay [6], the target named is HOXA2 (Homo sapiens, UniProt O43364 129-215, R185K).
Chain of HOXA2 (Homo sapiens, UniProt O43364 129-215, R185K) (O43364 129-215 R185K): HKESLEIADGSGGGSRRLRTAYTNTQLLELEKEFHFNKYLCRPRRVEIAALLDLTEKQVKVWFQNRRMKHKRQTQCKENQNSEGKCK
Assay [7] concerns the target HOXA4 (Homo sapiens, UniProt Q00056 201-287).
The target of assay [8] is MSX2 (Homo sapiens, UniProt P35548 130-214).
Chain of MSX2 (Homo sapiens, UniProt P35548 130-214) (P35548 130-214): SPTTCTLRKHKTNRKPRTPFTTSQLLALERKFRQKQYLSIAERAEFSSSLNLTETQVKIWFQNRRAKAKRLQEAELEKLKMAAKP
In assay [9] the target is MSX2 (Homo sapiens, UniProt P35548 130-214, F161Y).
Chain of MSX2 (Homo sapiens, UniProt P35548 130-214, F161Y) (P35548 130-214 F161Y): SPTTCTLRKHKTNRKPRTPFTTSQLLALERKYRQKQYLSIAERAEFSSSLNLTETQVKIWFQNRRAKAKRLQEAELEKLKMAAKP
The target in assay [10] is HOXA2 (Homo sapiens, UniProt O43364 129-215, Y150S).
Chain of HOXA2 (Homo sapiens, UniProt O43364 129-215, Y150S) (O43364 129-215 Y150S): as the sequence (O43364 129-215 R185K) above, with Y22S, K57R counted along it
Assay [11] deals with HOXA4 (Homo sapiens, UniProt Q00056 201-287, W262F).
Chain of HOXA4 (Homo sapiens, UniProt Q00056 201-287, W262F) (Q00056 201-287 W262F): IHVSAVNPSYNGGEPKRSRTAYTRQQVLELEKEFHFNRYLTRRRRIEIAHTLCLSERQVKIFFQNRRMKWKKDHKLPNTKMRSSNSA
Assay [12] deals with PRRX1 (Homo sapiens, UniProt P54821 80-166).
Chain of PRRX1 (Homo sapiens, UniProt P54821 80-166) (P54821 80-166): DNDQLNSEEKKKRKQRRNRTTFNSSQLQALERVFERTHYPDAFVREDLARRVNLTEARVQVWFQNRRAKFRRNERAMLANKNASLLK
The target of assay [13] is HOXA2 (Homo sapiens, UniProt O43364 129-215).
Chain of HOXA2 (Homo sapiens, UniProt O43364 129-215) (O43364 129-215): as the sequence (O43364 129-215 R185K) above, with K57R counted along it
For assay [14], the target named is HOXC9 (Homo sapiens, UniProt P31274 178-260, K195R).
Chain of HOXC9 (Homo sapiens, UniProt P31274 178-260, K195R) (P31274 178-260 K195R): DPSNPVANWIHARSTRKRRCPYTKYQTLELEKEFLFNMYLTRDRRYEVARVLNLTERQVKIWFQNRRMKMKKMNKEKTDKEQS
The target in assay [15] is HOXC9 (Homo sapiens, UniProt P31274 178-260).
Chain of HOXC9 (Homo sapiens, UniProt P31274 178-260) (P31274 178-260): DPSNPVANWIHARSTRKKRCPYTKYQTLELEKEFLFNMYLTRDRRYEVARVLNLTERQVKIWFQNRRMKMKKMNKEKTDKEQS
Assay [16] concerns the target HOXD13 (Homo sapiens, UniProt P35453 263-343, T313R).
In assay [17] the target is HOXC9 (Homo sapiens, UniProt P31274 178-260, R193K).
Chain of HOXC9 (Homo sapiens, UniProt P31274 178-260, R193K) (P31274 178-260 R193K): as the sequence (P31274 178-260) above, with R16K counted along it
The target of assay [18] is HOXD13 (Homo sapiens, UniProt P35453 263-343).
Chain of HOXD13 (Homo sapiens, UniProt P35453 263-343) (P35453 263-343): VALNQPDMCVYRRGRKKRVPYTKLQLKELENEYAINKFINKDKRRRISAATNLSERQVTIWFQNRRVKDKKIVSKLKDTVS
Assay [19] addresses HOXD13 (Homo sapiens, UniProt P35453 263-343, T313A).
Assay [20] has as its target HOXC9 (Homo sapiens, UniProt P31274 178-260, R222W).
The target in assay [21] is T1, PAX4 (Homo sapiens, UniProt O43316 9-242, R200K).
T1 sequence: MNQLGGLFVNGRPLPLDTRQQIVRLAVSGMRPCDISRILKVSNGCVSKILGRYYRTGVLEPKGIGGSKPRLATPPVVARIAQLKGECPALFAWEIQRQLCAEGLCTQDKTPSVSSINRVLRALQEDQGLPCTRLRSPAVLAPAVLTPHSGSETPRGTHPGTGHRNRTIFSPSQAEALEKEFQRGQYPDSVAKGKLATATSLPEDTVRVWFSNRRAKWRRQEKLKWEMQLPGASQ

For assay [22], the target named is T2, PAX4 (Homo sapiens, UniProt O43316 9-242).
T2 sequence: T1 sequence with K192R

Assay [23] deals with T3, PAX4 (Homo sapiens, UniProt O43316 9-242, R200Q).
T3 sequence: T1 sequence with K192Q

Assay [24] addresses T4, PAX4 (Homo sapiens, UniProt O43316 9-242, F177V).
T4 sequence: T1 sequence with F169V, K192R

For assay [25], the target named is T5, PAX4 (Homo sapiens, UniProt O43316 9-242, F177Y).
T5 sequence: T1 sequence with F169Y, K192R

The target in assay [26] is T6, PAX4 (Homo sapiens, UniProt O43316 9-242, R227W).
T6 sequence: T1 sequence with K192R, R219W

Assay [27] addresses ALX1 (Homo sapiens, UniProt Q15699 118-204, L144V).
For assay [28], the target named is ALX1 (Homo sapiens, UniProt Q15699 118-204, L144R).
Chain of ALX1 (Homo sapiens, UniProt Q15699 118-204, L144R) (Q15699 118-204 L144R): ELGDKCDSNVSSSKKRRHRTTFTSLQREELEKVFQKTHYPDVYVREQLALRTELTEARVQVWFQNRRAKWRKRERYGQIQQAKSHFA
The target of assay [29] is PROP1 (Homo sapiens, UniProt O75360 56-141).
Chain of PROP1 (Homo sapiens, UniProt O75360 56-141) (O75360 56-141): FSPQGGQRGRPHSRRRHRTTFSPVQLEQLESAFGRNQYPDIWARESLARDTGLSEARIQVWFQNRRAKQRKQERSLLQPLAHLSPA
Assay [30] concerns the target PROP1 (Homo sapiens, UniProt O75360 56-141, R99H).
For assay [31], the target named is PROP1 (Homo sapiens, UniProt O75360 56-141, F88S).
Chain of PROP1 (Homo sapiens, UniProt O75360 56-141, F88S) (O75360 56-141 F88S): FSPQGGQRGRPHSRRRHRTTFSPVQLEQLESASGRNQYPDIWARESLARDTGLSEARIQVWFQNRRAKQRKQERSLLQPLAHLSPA
Assay [32] has as its target ALX1 (Homo sapiens, UniProt Q15699 118-204).
The target of assay [33] is HOXC10 (Homo sapiens, UniProt Q9NYD6 254-340).
Chain of HOXC10 (Homo sapiens, UniProt Q9NYD6 254-340) (Q9NYD6 254-340): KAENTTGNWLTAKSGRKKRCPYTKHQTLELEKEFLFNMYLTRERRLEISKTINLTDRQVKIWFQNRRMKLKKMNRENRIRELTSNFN
Assay [34] deals with ALX3 (Homo sapiens, UniProt O95076 139-225, N203Q).
Chain of ALX3 (Homo sapiens, UniProt O95076 139-225, N203Q) (O95076 139-225 N203Q): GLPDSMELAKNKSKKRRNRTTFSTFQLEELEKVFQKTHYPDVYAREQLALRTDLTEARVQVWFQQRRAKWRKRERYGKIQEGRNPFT
In assay [35] the target is HOXC10 (Homo sapiens, UniProt Q9NYD6 254-340, K271E).
Chain of HOXC10 (Homo sapiens, UniProt Q9NYD6 254-340, K271E) (Q9NYD6 254-340 K271E): as the sequence (Q9NYD6 254-340) above, with K18E counted along it
The target in assay [36] is ALX3 (Homo sapiens, UniProt O95076 139-225).
Chain of ALX3 (Homo sapiens, UniProt O95076 139-225) (O95076 139-225): as the sequence (O95076 139-225 N203Q) above, with Q65N counted along it
In assay [37] the target is ALX3 (Homo sapiens, UniProt O95076 139-225, L168Q).
Chain of ALX3 (Homo sapiens, UniProt O95076 139-225, L168Q) (O95076 139-225 L168Q): as the sequence (O95076 139-225 N203Q) above, with L30Q, Q65N counted along it
Assay [38] deals with ALX3 (Homo sapiens, UniProt O95076 139-225, L168V).
Chain of ALX3 (Homo sapiens, UniProt O95076 139-225, L168V) (O95076 139-225 L168V): as the sequence (O95076 139-225 N203Q) above, with L30V, Q65N counted along it
Assay [39] concerns the target ALX3 (Homo sapiens, UniProt O95076 139-225, N203S).
Assay [40] concerns the target HOXB6 (Homo sapiens, UniProt P17509 132-218, K202E).
In assay [41] the target is NKX3-2 (Homo sapiens, UniProt P78367 192-278, P234S).
Chain of NKX3-2 (Homo sapiens, UniProt P78367 192-278, P234S) (P78367 192-278 P234S): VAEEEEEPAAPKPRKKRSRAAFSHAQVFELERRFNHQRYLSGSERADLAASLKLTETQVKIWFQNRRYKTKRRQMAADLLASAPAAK
Assay [42] deals with HOXB6 (Homo sapiens, UniProt P17509 132-218).
Chain of HOXB6 (Homo sapiens, UniProt P17509 132-218) (P17509 132-218): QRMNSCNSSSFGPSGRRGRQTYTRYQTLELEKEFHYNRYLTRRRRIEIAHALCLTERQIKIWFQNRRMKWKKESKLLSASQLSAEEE
Assay [43] concerns the target NKX3-2 (Homo sapiens, UniProt P78367 192-278).

Numbering of substitutions follows the chain as printed.

Chain of HOXA4 (Homo sapiens, UniProt Q00056 201-287, W262R) (Q00056 201-287 W262R): as the sequence (Q00056 201-287 W262F) above, with F62R counted along it
Chain of HOXA4 (Homo sapiens, UniProt Q00056 201-287) (Q00056 201-287): as the sequence (Q00056 201-287 W262F) above, with F62W counted along it
Chain of HOXA4 (Homo sapiens, UniProt Q00056 201-287, R217L) (Q00056 201-287 R217L): as the sequence (Q00056 201-287 W262F) above, with R17L, F62W counted along it
Chain of HOXC9 (Homo sapiens, UniProt P31274 178-260, R222W) (P31274 178-260 R222W): as the sequence (P31274 178-260) above, with R45W counted along it
Chain of ALX3 (Homo sapiens, UniProt O95076 139-225, N203S) (O95076 139-225 N203S): as the sequence (O95076 139-225 N203Q) above, with Q65S counted along it
Chain of ALX1 (Homo sapiens, UniProt Q15699 118-204, L144V) (Q15699 118-204 L144V): as the sequence (Q15699 118-204 L144R) above, with R27V counted along it
Chain of ALX1 (Homo sapiens, UniProt Q15699 118-204) (Q15699 118-204): as the sequence (Q15699 118-204 L144R) above, with R27L counted along it
Chain of HOXD13 (Homo sapiens, UniProt P35453 263-343, T313A) (P35453 263-343 T313A): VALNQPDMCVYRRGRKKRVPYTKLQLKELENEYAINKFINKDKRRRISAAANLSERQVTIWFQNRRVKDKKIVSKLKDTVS
Chain of HOXA2 (Homo sapiens, UniProt O43364 129-215, R185T) (O43364 129-215 R185T): as the sequence (O43364 129-215 R185K) above, with K57T counted along it
Chain of PRRX1 (Homo sapiens, UniProt P54821 80-166, F113S) (P54821 80-166 F113S): as the sequence (P54821 80-166) above, with F34S counted along it
Chain of NKX3-2 (Homo sapiens, UniProt P78367 192-278) (P78367 192-278): as the sequence (P78367 192-278 P234S) above, with S43P counted along it
Chain of HOXD13 (Homo sapiens, UniProt P35453 263-343, T313R) (P35453 263-343 T313R): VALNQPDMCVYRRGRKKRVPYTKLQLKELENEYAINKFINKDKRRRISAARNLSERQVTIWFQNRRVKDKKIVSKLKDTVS
Chain of PROP1 (Homo sapiens, UniProt O75360 56-141, R99H) (O75360 56-141 R99H): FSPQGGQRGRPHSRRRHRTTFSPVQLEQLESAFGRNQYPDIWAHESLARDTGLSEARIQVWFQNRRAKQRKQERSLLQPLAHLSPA
Chain of HOXB6 (Homo sapiens, UniProt P17509 132-218, K202E) (P17509 132-218 K202E): as the sequence (P17509 132-218) above, with K71E counted along it

CCCCCCAG: the binding signal is 9.46 upbm affinity estimate (log intensity, higher = more binding, comparable within an allelic series) in assay [1]; 9 upbm affinity estimate (log intensity, higher = more binding, comparable within an allelic series) in assay [2]; 6.72 upbm affinity estimate (log intensity, higher = more binding, comparable within an allelic series) in [3]; 9.39 upbm affinity estimate (log intensity, higher = more binding, comparable within an allelic series) in [4]; 9.41 upbm affinity estimate (log intensity, higher = more binding, comparable within an allelic series) in assay [5]; 9.81 upbm affinity estimate (log intensity, higher = more binding, comparable within an allelic series) in assay [6]. For the same sequence, the binding signal was 9.42 upbm affinity estimate (log intensity, higher = more binding, comparable within an allelic series) in assay [7]; 9.49 upbm affinity estimate (log intensity, higher = more binding, comparable within an allelic series) in assay [8]; 9.5 upbm affinity estimate (log intensity, higher = more binding, comparable within an allelic series) in assay [9]; 10.1 upbm affinity estimate (log intensity, higher = more binding, comparable within an allelic series) in [10]; 9.4 upbm affinity estimate (log intensity, higher = more binding, comparable within an allelic series) in [11]; 9.37 upbm affinity estimate (log intensity, higher = more binding, comparable within an allelic series) in assay [12]. In [13], the binding signal is 6.91 upbm affinity estimate (log intensity, higher = more binding, comparable within an allelic series).
As for CCCGACGC, the binding signal in assay [1] is 9.83 upbm affinity estimate (log intensity, higher = more binding, comparable within an allelic series); in [14], 9.46 upbm affinity estimate (log intensity, higher = more binding, comparable within an allelic series); in assay [4], 9.86 upbm affinity estimate (log intensity, higher = more binding, comparable within an allelic series); in assay [15], 9.54 upbm affinity estimate (log intensity, higher = more binding, comparable within an allelic series); in [16] it was 9.45 upbm affinity estimate (log intensity, higher = more binding, comparable within an allelic series); in [17], 9.42 upbm affinity estimate (log intensity, higher = more binding, comparable within an allelic series). Besides, the binding signal in assay [18] was 9.26 upbm affinity estimate (log intensity, higher = more binding, comparable within an allelic series); in assay [7], 9.73 upbm affinity estimate (log intensity, higher = more binding, comparable within an allelic series); in assay [19], 9.49 upbm affinity estimate (log intensity, higher = more binding, comparable within an allelic series); in [20], 9.75 upbm affinity estimate (log intensity, higher = more binding, comparable within an allelic series); in [11], 9.96 upbm affinity estimate (log intensity, higher = more binding, comparable within an allelic series).
As for CCCTGGTC, the binding signal is 9.79 upbm affinity estimate (log intensity, higher = more binding, comparable within an allelic series) in [1]; 9.07 upbm affinity estimate (log intensity, higher = more binding, comparable within an allelic series) in [21]; 9.08 upbm affinity estimate (log intensity, higher = more binding, comparable within an allelic series) in assay [22]; 9.68 upbm affinity estimate (log intensity, higher = more binding, comparable within an allelic series) in [4]; 9.25 upbm affinity estimate (log intensity, higher = more binding, comparable within an allelic series) in assay [23]; 9.22 upbm affinity estimate (log intensity, higher = more binding, comparable within an allelic series) in assay [24]. For the same sequence, the binding signal was 9.69 upbm affinity estimate (log intensity, higher = more binding, comparable within an allelic series) in [7]; 9.15 upbm affinity estimate (log intensity, higher = more binding, comparable within an allelic series) in assay [25]; 9.21 upbm affinity estimate (log intensity, higher = more binding, comparable within an allelic series) in [26]; 9.7 upbm affinity estimate (log intensity, higher = more binding, comparable within an allelic series) in assay [11].
For the sequence CCGAGAGG, the binding signal in [1] is 9.76 upbm affinity estimate (log intensity, higher = more binding, comparable within an allelic series); in assay [14], 9.41 upbm affinity estimate (log intensity, higher = more binding, comparable within an allelic series); in assay [4], 9.77 upbm affinity estimate (log intensity, higher = more binding, comparable within an allelic series); in [15], 9.42 upbm affinity estimate (log intensity, higher = more binding, comparable within an allelic series); in assay [27], 6.38 upbm affinity estimate (log intensity, higher = more binding, comparable within an allelic series); in [17] it was 9.45 upbm affinity estimate (log intensity, higher = more binding, comparable within an allelic series). Also, the binding signal in [28] is 6.33 upbm affinity estimate (log intensity, higher = more binding, comparable within an allelic series); in assay [7] it was 9.59 upbm affinity estimate (log intensity, higher = more binding, comparable within an allelic series); in [29], 6.47 upbm affinity estimate (log intensity, higher = more binding, comparable within an allelic series); in assay [30], 6.52 upbm affinity estimate (log intensity, higher = more binding, comparable within an allelic series); in [20], 9.58 upbm affinity estimate (log intensity, higher = more binding, comparable within an allelic series); in assay [31] it was 6.64 upbm affinity estimate (log intensity, higher = more binding, comparable within an allelic series). Besides, the binding signal was 6.34 upbm affinity estimate (log intensity, higher = more binding, comparable within an allelic series) in assay [32] and 9.74 upbm affinity estimate (log intensity, higher = more binding, comparable within an allelic series) in assay [11].
Regarding CCGGCAGG, the binding signal was 9.95 upbm affinity estimate (log intensity, higher = more binding, comparable within an allelic series) in [1]; 10.2 upbm affinity estimate (log intensity, higher = more binding, comparable within an allelic series) in assay [33]; 9.86 upbm affinity estimate (log intensity, higher = more binding, comparable within an allelic series) in [4]; 7.82 upbm affinity estimate (log intensity, higher = more binding, comparable within an allelic series) in assay [34]; 10 upbm affinity estimate (log intensity, higher = more binding, comparable within an allelic series) in assay [7]; 9.98 upbm affinity estimate (log intensity, higher = more binding, comparable within an allelic series) in assay [35]. Besides, the binding signal in assay [36] is 7.72 upbm affinity estimate (log intensity, higher = more binding, comparable within an allelic series); in [37], 7.79 upbm affinity estimate (log intensity, higher = more binding, comparable within an allelic series); in assay [38], 7.78 upbm affinity estimate (log intensity, higher = more binding, comparable within an allelic series); in assay [11], 9.96 upbm affinity estimate (log intensity, higher = more binding, comparable within an allelic series); in [39] it was 7.86 upbm affinity estimate (log intensity, higher = more binding, comparable within an allelic series).
For CAGCCTCC, the binding signal is 9.65 upbm affinity estimate (log intensity, higher = more binding, comparable within an allelic series) in [1]; 8.86 upbm affinity estimate (log intensity, higher = more binding, comparable within an allelic series) in [40]; 9.73 upbm affinity estimate (log intensity, higher = more binding, comparable within an allelic series) in assay [4]; 6.61 upbm affinity estimate (log intensity, higher = more binding, comparable within an allelic series) in [27]; 7.63 upbm affinity estimate (log intensity, higher = more binding, comparable within an allelic series) in [34]; 6.48 upbm affinity estimate (log intensity, higher = more binding, comparable within an allelic series) in assay [28]. The binding signal in assay [7] was 9.62 upbm affinity estimate (log intensity, higher = more binding, comparable within an allelic series); in assay [36], 7.74 upbm affinity estimate (log intensity, higher = more binding, comparable within an allelic series); in assay [37], 7.64 upbm affinity estimate (log intensity, higher = more binding, comparable within an allelic series); in [38], 7.62 upbm affinity estimate (log intensity, higher = more binding, comparable within an allelic series); in [41], 10.7 upbm affinity estimate (log intensity, higher = more binding, comparable within an allelic series); in [32], 6.39 upbm affinity estimate (log intensity, higher = more binding, comparable within an allelic series). In addition, the binding signal in assay [11] was 9.71 upbm affinity estimate (log intensity, higher = more binding, comparable within an allelic series); in [39], 7.61 upbm affinity estimate (log intensity, higher = more binding, comparable within an allelic series); in [42] it was 8.88 upbm affinity estimate (log intensity, higher = more binding, comparable within an allelic series); in [43], 10.7 upbm affinity estimate (log intensity, higher = more binding, comparable within an allelic series).

The values above are taken from publication PMC11006913.
